# This is a sample that favours compounds with a hit; in the whole collection about 8.6% have one here.
# Lassa entry = blocks Lassa virus binding or cell entry | Lassa virus pseudotyped entry inhibition, cell-based qHTS | 4.1% of 18,000 active | Potency, µM (series often up to 49.2 µM), for inactives: top-dose activity change, negative = inhibition, most hits filed as inhibitors
# MARV entry inh = blocks Marburg virus binding or cell entry | Marburg virus pseudotype entry/binding inhibition, cell-based | Potency, µM (highest dose often 49.2 µM), inactives show top-dose activity change, negative = inhibition, usual class: inhibitors | 6.5% of 18,000 active | AID 720532
# Active calls of the source: *; u = inconclusive; x = not tested or not shown; ! = not confirmed by another sample; [ ] = remark or other dose. Calls follow the shape of the full dose curve; tested in HEK293 cells. % is scaled to controls: 0 for no effect and ±100 for the full control effect; potency is read from the fitted curve at half-maximal effect.
SMILES,Lassa entry,MARV entry inh
CC(=O)OC[C@H]1O[C@H](C#Cc2ccc(F)cc2F)C=C[C@H]1OC(C)=O,1.4%[8.59 µM],36.1%[8.59 µM]
COCc1cc(O)c(O)c(O)c1-c1c(COC)cc(O)c(O)c1O,-14.1%,7.94µM*
CC[C@@H]1/C=C/C=C/C[C@H](C)[C@@H](O)[C@](C)(O)C(=O)[C@H](C)[C@@H](O)[C@H](C)C(=O)[C@H](C)[C@@H](O)[C@H](C)/C=C/C(=O)O[C@H]2[C@@H](C)[C@@H](CC1)O[C@@]1(CC[C@@H](C)[C@@H](C[C@H](C)O)O1)[C@@H]2C,39.8µM*,10µM*
O=C(O)c1cccc(-c2noc(-c3ccccc3F)n2)c1,8.91µM*,3.16µM*
CCN1C(=O)N(S(=O)(=O)c2ccc(C)cc2)C(c2ccccc2)C(C(=O)OC)=C1C (stereo unspecified),-2.4%[8.59 µM],17.0%[8.59 µM]
CC(CCC(=O)OC[C@H]1O[C@H](C#Cc2ccccc2)C=C[C@H]1Oc1ccc(C)cc1)=NO[C@@H](C)c1cn([C@H](CO)Cc2ccccc2)nn1,x,8.5%[8.59 µM]
O=C1[C@H]2[C@@H]3[C@@H](O)[C@H](O)CC(=NOCc4ccccc4)[C@@H]3CC[C@H]2C(=O)N1C1CCCCC1,x,-13.6%[8.59 µM]
COc1ccc(C(C)=O)c(O)c1,13.9%,18.6%
C=NCc1cc2c(OC[C@@H](O)CNC(C)(C)C)cccc2[nH]1,-0.2%,u
COC(=O)C[C@H]1c2ccccc2[C@@H]2C(=C[C@@H](C)[C@H]3C(=O)N(O)C(=O)[C@H]32)N1C(=O)OC,4.1%[8.59 µM],8.0%[8.59 µM]
COc1ccc(NC(=O)c2ccc(-c3ccc(-c4noc(C)n4)cc3C)cc2)cc1OCCN(C)C,22.4µM*,3.55µM*
CS(=O)(=O)CCNCc1nc(-c2ccc3ncnc(Nc4ccc(OCc5cccc(F)c5)c(Cl)c4)c3c2)cs1,-7.4%,-15.4%
CCCCCCN1C[C@H](n2cc(C3CC3)nn2)[C@@H](O)C[C@H]1c1ccc(OC)cc1,x,-19.8%
C[N+](C)(CCOc1ccccc1)Cc1cccs1,-16.8%,13.4%
CN(C)Cc1ccccc1-c1nc(N2CCOCC2)c2ccccc2n1,-10.5%,17.8µM*
COc1ccc(CN2CCCC(c3nc(-c4ccncc4)ncc3-c3ccccc3C)C2)c(OC)c1 (stereo unspecified),17.8µM*,3.55µM*
Cc1cccc2c(N3CCCC3)nc(CNS(=O)(=O)c3ccccc3F)nc12,4.6%,u
CCCC[C@]12Cc3cc(OC)c(OC)cc3[C@H](O1)C1=C(O2)C(=O)c2ccccc2C1=O,5.5%[8.59 µM],5.1%[8.59 µM]
CN1CCCC(CN2c3ccccc3Sc3ccccc32)C1 (stereo unspecified),28.2µM*,11.2µM*
Cc1ccc(C(C)C)c(O)c1,-6.7%,4.1%
C[C@]12CCC3C(CC[C@]4(O)C[C@@H](O)CC[C@]34C=O)[C@@]1(O)CC[C@@H]2C1=CC(=O)OC1 (stereo partly specified),1µM*,u
COC(=O)[C@H](C=C[C@H](C)Cc1cc(Br)cc(OCc2ccccc2)c1OC)OCc1ccccc1,5.1%[8.59 µM],-15.1%[8.59 µM]
CCN1C(=NCCc2ccccn2)NC(c2cccc(C(F)(F)F)c2)C(C(=O)OC)=C1C (stereo unspecified),32.8%[8.59 µM],-20.4%[8.59 µM]
CCOC(=O)[C@]12C[C@]3(C)CCN(C(=O)N[C@@H]1c1ccccc1)[C@@H]32,-19.3%[8.59 µM],33.8%[8.59 µM]
O=C1Nc2cccc(Br)c2[C@@]12O[C@H](COc1ccccc1)CC1=CCCC12 (stereo partly specified),-27.6%[8.59 µM],u
SMILES,Lassa entry,MARV entry inh
COc1ccc2c3c(c(=O)oc2c1)[C@H]1O[C@](c2ccsc2)(Cc2cc(C#N)ccc21)O3,-8.2%[8.59 µM],-13.9%[8.59 µM]
COc1cccc(-n2ncc3c(NN=Cc4cccc(F)c4)ncnc32)c1,x,-10.8%
CC(C)C[C@@H](/C=C/S(C)(=O)=O)NC(=O)[C@H](CC(C)C)NC(=O)[C@H](CC(C)C)NC(=O)OCc1ccccc1,1.12µM*,u
NC(=O)c1cccc(Nc2nccc(Nc3cccc(F)c3)n2)c1,32.0%,-59.6%
CCN1C(=O)NC(c2ccc(Br)cc2)C(C(=O)OC)=C1C (stereo unspecified),3.6%[8.59 µM],u
CC1O[C@@H](OC2CC(O)[C@@]3(CO)C4C(O)C[C@@]5(C)C(C6=CC(=O)OC6)CC[C@]5(O)C4CC[C@]3(O)C2)C(O)C(O)C1O (stereo partly specified),0.316µM*,0.282µM*
Cc1ccc(S(=O)(=O)N2CCC(=O)N([C@H](COCc3cccc(C(F)(F)F)c3)Cc3ccccc3)CC2)cc1,u,11.2µM*
O=S(=O)(O)c1cc(I)c(O)c2ncccc12,u,-19.5%
CCN1C(=O)[C@@H]2[C@H]3[C@H](O)[C@H](O)CC(=NOC[C@H]4O[C@H](c5ccccc5)C=C[C@H]4Oc4ccc(OC)cc4)[C@@H]3CC[C@H]2C1=O,-11.5%[8.59 µM],-28.3%[8.59 µM]
FC(F)(F)c1ccccc1-c1ccc2ncnc(NC3CCNCC3)c2c1,-18.6%,11.2µM*
Cc1nc(-c2ccc(-c3ccc(C(=O)N4CCc5cc6c(cc54)C4(CCN(C)CC4)CO6)cc3)c(C)c2)no1,28.2µM*,10µM*
COc1cccc(-c2c[nH]c3c(NN=Cc4ccncc4)ncnc23)c1,-65.3%,u
CCC(=O)O[C@H]1[C@@H](N2CCCCC2)C[C@H]2[C@@H]3CC[C@H]4C[C@H](OC(C)=O)[C@@H](N5CCCCC5)C[C@]4(C)[C@H]3CC[C@@]21C,u,3.55µM*
CC(C)CCC[C@@H](C)[C@H]1CC(=O)C2=C3CC[C@H]4C[C@@H](O)CC[C@]4(C)[C@H]3CC[C@@]21C,-23.1%,25.2%
CNC(=O)c1cc(Oc2ccc(NC(=O)Nc3ccc(Cl)c(C(F)(F)F)c3)cc2)ccn1,7.94µM*,12.6µM*
CCCC[C@]12Cc3cc(OC)c(OC)cc3[C@H](O1)c1c(cc(-c3ccccc3)oc1=O)O2,3.1%[8.59 µM],-24.8%[8.59 µM]
CCCCCCCc1cc2ccccc2c2c(C(C)=O)c(-c3ccccc3)c(C(=O)OC)n12,6.4%[8.59 µM],-16.1%[8.59 µM]
CC(C)(C)c1ccc(S(=O)(=O)/C=C\C#N)cc1,35.5µM*,15.8µM*
CCN(CC)c1ccc(C(=C2C=CC(=[N+](CC)CC)C=C2)c2ccccc2)cc1,0.316µM*,0.282µM*
Clc1ccc2c(c1)CCc1cccnc1C2=C1CCNCC1,25.1µM*,10µM*
COc1cc(C=C2CCC/C(=C\c3ccc(O)c(OC)c3)C2=O)ccc1O,31.6µM*,u
Cc1ccc(-c2cc3c(NC(=O)C4CC4)ncnc3o2)cc1,26.5%,44.0%
O=C(Nc1ccc(Br)cc1)c1cccc(S(=O)(=O)Nc2ccc(Br)cc2)c1,22.4µM*,u
CC1=CC[C@@H](COc2ccccc2)O[C@@]2(C1)C(=O)Nc1cccc(Br)c12,40.7%[8.59 µM],3.8%[8.59 µM]
C[C@H]1CCCC(=O)CCC/C=C/c2c(O)cc(O)cc2C(=O)O1,-15.7%,-29.9%
SMILES,Lassa entry,MARV entry inh
COC(=O)C1=C(C(=O)OC)[C@@H]2N(C)c3ccccc3[C@@]23CCC(=O)N(Cc2ccco2)C3=N1,x,16.3%[8.59 µM]
CC(C)C[C@H]1COc2c(Cl)cccc2S(=O)(=O)N1Cc1ccc(F)cc1,12.8%,2.6%
CC(C)=CCN1C(=O)[C@@]2(CC(C)=C[C@@H](COCc3ccccc3)O2)c2ccccc21,x,2.9%[8.59 µM]
O=c1cc(-c2ccc(O)cc2)oc2cc(O)c([C@@H]3O[C@H](CO)[C@@H](O)[C@H](O)[C@H]3O)c(O)c12,-7.2%,10.0%
CO[C@@H]1CC[C@@]2(C)[C@@H](CC[C@@]3(C)[C@H]2CC=C2[C@H]4CC(C)(C)[C@H](O)[C@@H](OC(C)=O)[C@]4(CO)[C@H](O)C[C@]23C)[C@@]1(C)CO (tested in a mixture with another compound),8.8%[17.8 µM],-24.4%[17.8 µM]
COC(=O)CC=C[C@@H](C)[C@@H](C=NOC[C@@H](O)[C@H]1O[C@@H]2OC(C)(C)O[C@H]2[C@@H]1O)OC,47.1%[8.59 µM],21.9%[8.59 µM]
CC(C)=CCCC(C)=CCON=C1C[C@@H](O)[C@@H](O)[C@@H]2[C@H]3C(=O)N(C[C@@H]4CCCO4)C(=O)[C@@H]3CC[C@@H]12,3.0%[8.59 µM],-5.0%[8.59 µM]
NCCc1cnc[nH]1,0.1%,1.3%
Nc1c2c(nc3ccccc13)CCCC2,u,10µM*
O=c1cc(-c2ccccc2Cl)oc2c(NS(=O)(=O)c3cc(Cl)cc(Cl)c3O)ccc(O)c12,10µM*,u
COc1cccc2c1C1(CCCCC1)CC2NC(=O)C(F)(F)F (stereo unspecified),-10.8%[8.59 µM],-14.5%[8.59 µM]

# Screening results deposited in PubChem by National Center for Advancing Translational Sciences (NCATS).
